PI4K2A inh = qHTS for small molecular inhibitors of PI4K2A. 0.13% of 420,000 active. Phosphatidylinositol 4-kinase type 2-alpha (Homo sapiens), Q9BTU6. activity change, negative = inhibition, % at 76.9 µM. purified PI4K2A, ADP-Glo luminescence, 1 h; stronger effect = lower value; in the data active = activity change below about -50%; inconclusive = mostly about -30% to -49%;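 also: -100% = wells without enzyme as full effect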
Target sequence (Q9BTU6 whole entry, looked up): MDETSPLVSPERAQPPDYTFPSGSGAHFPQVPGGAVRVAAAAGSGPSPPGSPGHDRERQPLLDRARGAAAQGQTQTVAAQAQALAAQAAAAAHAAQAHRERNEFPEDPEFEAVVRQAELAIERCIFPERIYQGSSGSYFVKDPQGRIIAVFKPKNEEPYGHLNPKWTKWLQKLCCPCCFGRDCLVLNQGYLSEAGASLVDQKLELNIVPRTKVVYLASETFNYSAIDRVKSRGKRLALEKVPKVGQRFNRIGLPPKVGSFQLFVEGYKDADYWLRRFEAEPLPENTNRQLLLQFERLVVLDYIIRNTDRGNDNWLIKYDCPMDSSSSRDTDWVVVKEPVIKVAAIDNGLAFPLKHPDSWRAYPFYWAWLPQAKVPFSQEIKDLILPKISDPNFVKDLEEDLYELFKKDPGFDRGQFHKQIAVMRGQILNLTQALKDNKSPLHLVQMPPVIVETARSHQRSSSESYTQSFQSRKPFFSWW
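In this quantitative HTS, ADP production by PI4K2A was quantified luminescently after 1 h at ambient temperature; 100 microM adenosine served as plate-quality control.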
LDHA block = qHTS assay for inhibitors of human lactate dehydrogenase; purified LDHA, NADH/diaphorase-resazurin fluorescence; stronger effect = lower value; L-lactate dehydrogenase A chain (Homo sapiens), P00338; 0.15% of 480,000 active; activity change, % (values are at about 110 or 230 µM); in the data active = activity change below about -30%; inconclusive = mostly about -25% to -30%;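 also: plate controls were DMSO wells for no effect and wells without enzyme for full effect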
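Resorufin fluorescence (ex540/em590), read at 0 and 20 min after diaphorase/resazurin addition, reports the NADH left after a 5 min room-temperature reaction of 2 nM human LDH5 with 0.06 mM NADH and 0.2 mM pyruvate.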
Akt phos inh = HTS Assay for Inhibitors of Akt Phophorylation: Primary Screen. AID 651550, 2012. 0.32% of 360,000 active. Neuro2A IGF-stimulated pAkt S473 HTRF, 20 min; stronger effect = lower value. activity change, % for hits at 50 µM; in the data active = activity change below about -80%; inconclusive = mostly about -51% to -80%; also: % is scaled to controls: 0 for no effect and ±100 for the full control effect
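Neuro2A cells in DMEM with 0.5% FBS, overnight at 37 deg C, given compound at single 50 µM final, then IGF (6 nM final) for 20 min at 37 deg C. Lysed; phospho-Akt Ser473 by HTRF after 24 h, 665/615 ratio.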
RGS4 inh = Inhibitors of Regulator of G Protein Signaling (RGS) 4: qHTS; Transcreener GDP fluorescence polarization, RGS4-accelerated GTP hydrolysis; AID 504845, 2011; Regulator of G-protein signaling 4 (Homo sapiens), P49798; 0.039% of 390,000 active; Potency, µM (titrated, usually from 114 µM), inactives show top-dose activity change, negative = inhibition, actives largely listed as inhibitors; active = well fitted inhibition curve with a large enough effect; inconclusive = small, poorly fitted or top-dose-only effect; inactive = no such curve, though single readings can be large or run the other way; also: potency is read from the fitted curve at half-maximal effect; % is scaled to controls: 0 for no effect and ±100 for the full control effect; nearly all actives have a fitted effect of over 75% in size
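MLSMR compounds (23 nl, pin-transferred) preincubated 10 min at room temperature with a 500nM (2x) first reagent, then RGS4 at 900nM (2x) plus Transcreener GDP mix added; fluorescence polarization (620/688 nm) read before and after 90 min at 30 °C.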
DRD3 agonist = qHTS of D3 Dopamine Receptor Agonist: qHTS; 0.58% of 410,000 active; D3R DiscoveRx beta-arrestin cells, luminescence, 90 min; max activation, %; D(3) dopamine receptor (Homo sapiens), P35462; in the data active = max activation above about 30%; also: 0% is about no effect
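Cells at 1500/well, incubated overnight, then treated with pinned compounds (dopamine as control) for 90 min at 37 degrees C. DiscoveRx reagent added for 30 - 60 minutes at room temperature; luminescence read.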
D3 antag = qHTS of D3 Dopamine Receptor Antagonist: qHTS; D(3) dopamine receptor (Homo sapiens), P35462; D3R cells, DiscoveRx beta-arrestin luminescence, antagonist mode; stronger effect = lower value; max response, negative = inhibition, %; 2.5% of 360,000 active; AID 652054, 2013; in the data active = max response below about -50%; inconclusive = no clear call, values can overlap the other calls; also: % is scaled to controls: 0 for no effect and ±100 for the full control effect
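Cells plated overnight at 1500 cells/well, then exposed to library compounds with dopamine controls for 90 minutes at 37 degrees C. DiscoveRx reagent added for 30–60 minutes at room temperature; luminescence read, quantitative HTS format.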
An asterisk follows results filed as active; [ ] = dose if it differs, or a comment. Hits are enriched below; roughly 2.8% of the tested compounds scored in any of these assays.

`CC1CCCN(CCCNC(=O)c2nn(C)c3c2CSc2ccccc2-3)C1` (stereo not drawn) gave PI4K2A inh 3, LDHA block -1, Akt phos inh inactive, RGS4 inh 13%[11.4 µM], DRD3 agonist -17 and D3 antag -66*.
Screening COc1ccc(C(=O)/C=C/Nc2ccc([N+](=O)[O-])cc2C)cc1OC returned PI4K2A inh -3, LDHA block 2, Akt phos inh inactive, RGS4 inh -43%, DRD3 agonist -8 and D3 antag 7.
Screening CC(=O)/C(N=Nc1cc2c(cc1[N+](=O)[O-])OCCO2)=C(\C)O returned PI4K2A inh -3, LDHA block -2, Akt phos inh inactive, RGS4 inh inconclusive, DRD3 agonist -8 and D3 antag 7.
For CC1CCc2nc3ccccc3c(C(=O)Nc3ccc(Br)cc3F)c2C1 (stereo not drawn) the results were LDHA block -11.
For CCSc1nnc2n(-c3cccc(C)c3)c(=O)c3c4c(sc3n12)CCCC4 the results were PI4K2A inh 4, LDHA block -3, RGS4 inh -6% and DRD3 agonist 37*.
`COc1ccc2cc(CCNC(=O)c3ccco3)c(=O)[nH]c2c1` gave PI4K2A inh -1, LDHA block 1, Akt phos inh inactive, RGS4 inh -10%, DRD3 agonist -1 and D3 antag 15.
`Cc1ccc(C)c(OCCCCN2CCCCC2)c1` gave PI4K2A inh 5, LDHA block -7, Akt phos inh inactive, RGS4 inh 0%, DRD3 agonist -17 and D3 antag -67*.
`COc1ccc2c(=O)cc(CO)oc2c1` gave PI4K2A inh -3, LDHA block 2, Akt phos inh inactive, RGS4 inh -22%, DRD3 agonist 38* and D3 antag 0.
Screening Nc1ccc(Oc2ncccn2)cc1 returned PI4K2A inh -54*, LDHA block 13, Akt phos inh inactive, RGS4 inh -27%, DRD3 agonist 1 and D3 antag -13.
For O=C(O)c1ccc(-c2noc(-c3ccccc3F)n2)cc1 the results were PI4K2A inh -68*, LDHA block -1 and RGS4 inh 0%.
O=C(O)c1csc(-n2nc(-c3ccccc3)cc2C(F)(F)F)n1 was read as PI4K2A inh -8, LDHA block -87*, Akt phos inh inactive, RGS4 inh 15%, DRD3 agonist -2 and D3 antag -18.
`O=[N+]([O-])c1ncccc1OCc1ccc(Cl)c(Cl)c1` gave PI4K2A inh 5, LDHA block -6, Akt phos inh inactive, RGS4 inh -12%, DRD3 agonist -3 and D3 antag 4.
CCN(CC)CCn1c(NC(=O)c2ccc(C)cc2)nc2ccccc21 was read as PI4K2A inh -2, LDHA block -1, Akt phos inh inactive, RGS4 inh 23%, DRD3 agonist -27 and D3 antag -50*.
Screening COc1ccc(-c2ocnc2C(=O)Nc2cccc(Cl)c2C)cc1OC returned LDHA block 0.
Screening N#Cc1nc(-c2ccc(F)cc2)oc1NCc1ccc(Cl)cc1 returned LDHA block 5.
For CCc1ccc(OCC(O)CN2CCC(CN3C(=O)c4cccc5cccc(c45)C3=O)CC2)cc1 (stereo not drawn) the results were PI4K2A inh 1, LDHA block -5, Akt phos inh inactive, RGS4 inh -20%, DRD3 agonist -22 and D3 antag -12.
Screening NS(=O)(=O)c1ccc(-c2ccc(/C=C3\NC(=S)NC3=O)o2)cc1 returned PI4K2A inh -4, LDHA block 3, Akt phos inh inactive, RGS4 inh inconclusive, DRD3 agonist 43* and D3 antag 2.
Screening O=C(CN1CCN(c2ccccn2)CC1)N1c2ccccc2CCc2ccccc21 returned PI4K2A inh 5, LDHA block -6, Akt phos inh inactive, RGS4 inh 7%, DRD3 agonist 1 and D3 antag -54*.
For COc1ccccc1-c1nnc(SCC(=O)N(CC(C)C)CC(C)C)n1N the results were LDHA block -10.
For O=C(c1ccccc1)N1CCN(c2ncnc3c2cnn3-c2ccccc2)CC1 the results were PI4K2A inh 4, LDHA block -2, Akt phos inh inactive, RGS4 inh -26%, DRD3 agonist -6 and D3 antag 50.
For Cc1ccc(C(CNC(=O)c2ccc(C(C)(C)C)cc2)N2CCCC2)cc1 (stereo not drawn) the results were LDHA block 1.
COc1cc(-c2cc(C(=O)OCC(=O)NC3CC3)c3ccccc3n2)cc(OC)c1OC was read as PI4K2A inh 6, LDHA block -4, Akt phos inh inactive, RGS4 inh -9%, DRD3 agonist 32* and D3 antag 58.
COc1ccc(N2CCN(C3CCCN(Cc4cccc(C)c4)C3)CC2)cc1 (stereo not drawn) was read as PI4K2A inh 6, LDHA block 1, Akt phos inh inactive, RGS4 inh -9%, DRD3 agonist -19 and D3 antag -24.
`FC(F)(F)c1cnc(NNC(=S)Nc2ccc(Cl)cc2)c(Cl)c1` gave PI4K2A inh 5, LDHA block -5, Akt phos inh inactive, RGS4 inh inconclusive, DRD3 agonist -12 and D3 antag -64*.
CSc1nc(N)c2c3c(sc2n1)CN(C)CC3 was read as PI4K2A inh -4, LDHA block -2, Akt phos inh inactive, RGS4 inh 14%, DRD3 agonist 4 and D3 antag -52*.
CCc1ccc2oc(C(=O)NCC(c3ccc(OC)cc3)N3CCCCC3)c(C)c2c1 (stereo not drawn) was read as PI4K2A inh 0, LDHA block -2, Akt phos inh inactive, RGS4 inh 12%, DRD3 agonist -16 and D3 antag -77*.
`CC1(C(=O)NC2CCN(Cc3ccccc3)CC2)CCN1Cc1cc2ccccc2o1` (stereo not drawn) gave PI4K2A inh -1, LDHA block -17, Akt phos inh inactive, DRD3 agonist -11 and D3 antag -78*.
FC(F)(F)c1ccc(Cl)c(NC(=S)N/N=C/c2ccccc2Cl)c1 was read as PI4K2A inh -2, LDHA block 0, Akt phos inh inactive, RGS4 inh 19%, DRD3 agonist -1 and D3 antag -66*.
Cc1cc(C)c(C(=O)CC(=O)c2ccccc2Cl)c(O)c1 was read as PI4K2A inh 5, LDHA block 6, Akt phos inh inactive, RGS4 inh -12%, DRD3 agonist -12 and D3 antag -64*.
Screening CCOC(=O)c1c(-c2ccc(C)s2)csc1NC(=O)c1cccs1 returned PI4K2A inh -1, LDHA block 1, Akt phos inh inactive, RGS4 inh -9%, DRD3 agonist -4 and D3 antag -16.
